Laboratory results: PubChem BioAssay (Tox21)
Where “and” joins values, the source holds several entries; their conditions need not be identical. Equal entries are not always repeated. Results filed as inconclusive are left out. Where a call stands in place of a potency, no number is given. Calls of active or inactive are those of the source. Unless noted, the call rests on the fitted dose curve; in most records, active means well fitted curve in the direction sought with a large enough effect in the repeat runs; inconclusive means weak or mixed curves; inactive means no such curve, though single readings can be large; an effect the other way counts as inactive or inconclusive.

Tests used:
[1] = qHTS assay for small molecule agonists of the p53 signaling pathway (AID 651631; calls by dose curve; further: nearly all actives have a fitted effect of over 15% in size; further: potency means the concentration at half of the fitted maximal effect)
Procedure, shortened: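 Agonist mode screen using a stably integrated beta-lactamase gene under p53 response elements in HCT-116 cells. Compound exposure lasts 16 h at 37 °C; fluorescence intensity is measured following 2 h FRET substrate loading.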

[2] = qHTS assay for small molecules that induce genotoxicity in human embryonic kidney cells expressing luciferase-tagged ATAD5 (AID 651632); further: nearly all actives have a fitted effect of over 15% in size
Procedure, shortened: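 Quantitative HTS in HEK293T expressing luciferase-tagged ATAD5, whose levels rise upon DNA damage. Exposure ran 16 hr at 37C and 5% CO2, with luminescence read 30 min after Amplite addition at room temperature.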

[3] = qHTS assay for small molecule agonists of the p53 signaling pathway - cell viability (AID 651633; calls by dose curve; further: nearly all actives have a fitted effect of over 30% in size; further: potency means the concentration at half of the fitted maximal effect)
Procedure, shortened: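 p53RE-bla cells were treated with compound for 16 hours at 37 C. Cytotoxicity was then measured as CellTiter-Glo luminescence after 30 min at room temperature.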

[4] = qHTS assay for small molecules that induce genotoxicity in human embryonic kidney cells expressing luciferase-tagged ATAD5 - cell viability (AID 651634; calls by dose curve; further: nearly all actives have a fitted effect of over 25% in size; further: potency means the concentration at half of the fitted maximal effect)
Procedure, shortened: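 After 15.5 hr incubation with compound at 37C, 5% CO2, HEK293T ATAD5-luciferase cells received CellTiter-Fluor reagent; fluorescence intensity was quantified following 30 min at 37C.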

[5] = qHTS assay for small molecule disruptors of the mitochondrial membrane potential - cell viability (AID 720634; calls by dose curve; further: nearly all actives have a fitted effect of over 20% in size; further: potency means the concentration at half of the fitted maximal effect)
Procedure, shortened: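 ATP-based luminescent viability readout (CellTiter-Glo, 30 min, room temperature) in HepG2 cells multiplexed with the m-MPI membrane potential dye; compound exposure lasted 1 hr at 37 C.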

[6] = qHTS assay to test for compound auto fluorescence at 590 nm (red) in HepG2 cells (AID 720674)
Procedure, shortened: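 Seeding: 2,000 HepG2 cells/well, MEM/10% FBS, overnight 37 C. Dosing: compound vs DMSO. Incubation: 1 hr, 37 C, 5% CO2. Read: fluorescence 540 ex/590 em, Rose Bengal sodium as red reference.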

[7] = qHTS assay to test for compound auto fluorescence at 535 nm (green) in HepG2 cells (AID 720675)
[8] = qHTS assay to test for compound auto fluorescence at 460 nm (blue) in HEK293 cells (AID 720678)
Procedure, shortened: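 Intrinsic compound fluorescence is recorded in live HEK293 cultures after overnight incubation at 37C, 5% CO2, using excitation 405 nm and emission 460 nm. Values are referenced to triamterene.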

[9] = qHTS assay to test for compound auto fluorescence at 590 nm (red) in HEK293 cells (AID 720679)
Procedure, shortened: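 Red autofluorescence, HEK293 cells: 2,000 cells/well; attach 4-5 hr 37C; add 23 nL cpd or DMSO; incubate o/n 37C 5% CO2; read Ex540/Em590; Rose Bengal sodium reference.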

[10] = qHTS assay to test for compound auto fluorescence at 535 nm (green) in HEK293 cells (AID 720680)
[11] = qHTS assay to test for compound auto fluorescence at 460 nm (blue) in HEK293 cell free culture (AID 720681)
Procedure, shortened: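 Compounds were added to cell-free DMEM with 10% FBS and fluorescence read directly. The blue channel used 405 nm excitation and 460 nm emission, with triamterene as the reference fluorophore.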

[12] = qHTS assay to test for compound auto fluorescence at 535 nm (green) in HEK293 cell free culture (AID 720682)
Procedure, shortened: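 No cells present: wells hold DMEM supplemented with 10% FBS, into which compound or vehicle is pinned. Green emission is then recorded (485 nm excitation, 535 nm emission) and scaled to fluorescein.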

[13] = qHTS assay to test for compound auto fluorescence at 590 nm (red) in HEK293 cell free culture (AID 720683)
Procedure, shortened: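 Cell-free wells of DMEM with 10% FBS received compound, and intrinsic fluorescence was read at excitation/emission 540/590 nm. Values expressed as equivalence to Rose Bengal sodium.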

[14] = qHTS assay to test for compound auto fluorescence at 590 nm (red) in HepG2 cell free culture (AID 720684)
Procedure, shortened: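 Rose Bengal sodium served as the reference for red signal. Test compounds were dispensed into serum-containing MEM (10% FBS) without cells, and plates were read at 540/590 nm.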

[15] = qHTS assay to test for compound auto fluorescence at 460 nm (blue) in HepG2 cell free culture (AID 720685)
Procedure, shortened: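 Cell-free plates of MEM plus 10% FBS received 23 nL compound or DMSO vehicle; blue-channel (405/460 nm) intensity scored against triamterene as reference fluorophore.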

[16] = qHTS assay to test for compound auto fluorescence at 535 nm (green) in HepG2 cell free culture (AID 720686)
[17] = qHTS assay to test for compound auto fluorescence at 460 nm (blue) in HepG2 cells (AID 720687)
Procedure, shortened: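 HepG2 cells in MEM with 10% FBS, attached overnight at 37 C, were exposed to compound or DMSO for 1 hr at 37 C, 5% CO2. Blue fluorescence was read at 405/460 nm, with triamterene as reference fluorophore.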

[18] = qHTS assay for small molecule disruptors of the mitochondrial membrane potential (AID 720635); further: potency means the concentration at half of the fitted maximal effect
Procedure, shortened: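 HepG2 cells exposed to compound 1 hr at 37C, then Mito-MPS dye 30 min. Ratio read of aggregate (540/590 nm) versus monomer (490/535 nm) fluorescence.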

[19] = biological target: Glucocorticoid receptor (Homo sapiens) (UniProt P04150); experiment: qHTS assay to identify small molecule antagonists of the glucocorticoid receptor (GR) signaling pathway (AID 720692; active means well fitted inhibition curve with a large enough effect in the signal ratio in the repeat runs, not every such curve was filed as active; the % refers to the signal ratio)
Procedure, shortened: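 Quantitative HTS in antagonist format: HeLa cells expressing endogenous GR and a stably integrated GRE-bla reporter, stimulated with 5 nM dexamethasone (final) alongside test compounds for 18 h.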

[20] = biological target: Glucocorticoid receptor (Homo sapiens) (UniProt P04150); experiment: qHTS assay to identify small molecule agonists of the glucocorticoid receptor (GR) signaling pathway (AID 720691; active means well fitted activation curve with a large enough effect in the signal ratio in the repeat runs, not every such curve was filed as active; the % refers to the signal ratio); conditions: GR-bla HeLa, beta-lactamase reporter ratio, 18 h; activation: at 62.4 µM (top of the series)
Procedure, shortened: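 Cells: GR-bla HeLa, endogenous GR with stably integrated GRE-beta-lactamase reporter. Treatment 18 h, 37 C, compounds delivered in DMSO. Detection via LiveBLAzer B/G FRET substrate, 2 h RT, fluorescence intensity.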

Chain of Glucocorticoid receptor (Homo sapiens) (P04150 whole entry, looked up): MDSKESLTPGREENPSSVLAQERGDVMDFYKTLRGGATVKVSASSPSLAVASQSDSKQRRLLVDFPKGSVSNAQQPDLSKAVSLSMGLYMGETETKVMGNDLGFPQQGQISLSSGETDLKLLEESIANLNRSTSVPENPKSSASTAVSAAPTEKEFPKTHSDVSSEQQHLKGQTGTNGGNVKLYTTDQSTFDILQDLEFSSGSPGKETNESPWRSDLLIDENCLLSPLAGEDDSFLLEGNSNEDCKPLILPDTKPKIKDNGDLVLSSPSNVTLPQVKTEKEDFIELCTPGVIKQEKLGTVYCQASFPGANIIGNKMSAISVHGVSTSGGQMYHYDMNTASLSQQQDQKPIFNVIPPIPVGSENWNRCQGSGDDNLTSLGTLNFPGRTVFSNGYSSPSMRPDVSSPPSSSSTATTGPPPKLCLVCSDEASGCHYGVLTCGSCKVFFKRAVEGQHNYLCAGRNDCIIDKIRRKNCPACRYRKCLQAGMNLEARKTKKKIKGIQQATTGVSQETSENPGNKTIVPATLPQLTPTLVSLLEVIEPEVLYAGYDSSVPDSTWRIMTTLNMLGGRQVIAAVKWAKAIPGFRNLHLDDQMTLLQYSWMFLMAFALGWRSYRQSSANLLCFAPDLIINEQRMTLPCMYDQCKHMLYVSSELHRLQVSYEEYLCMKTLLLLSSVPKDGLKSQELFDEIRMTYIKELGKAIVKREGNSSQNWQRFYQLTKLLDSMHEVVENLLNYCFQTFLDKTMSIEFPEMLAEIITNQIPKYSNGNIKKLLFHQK

Row | SMILES | Potency [1] | Potency [2] | Potency [3] | Potency [4] | Potency [5] | Potency [6] | Potency [7] | Potency [8] | Potency [9] | Potency [10] | Potency [11] | Potency [12] | Potency [13] | Potency [14] | Potency [15] | Potency [16] | Potency [17] | Potency [18] | Potency [19] | Potency [20]
1 | CCCCCCCCCCCCCCNCCO | inactive | inactive | inactive | inactive | inactive | inactive | inactive | inactive | inactive | inactive | inactive | inactive | inactive | inactive | inactive | inactive | inactive |  |  | 
2 | CO[C@H]1C=CO[C@@]2(C)Oc3c(C)c(O)c4c(O)c(cc(O)c4c3C2=O)NC(=O)/C(C)=C\C=C/[C@H](C)[C@H](O)[C@@H](C)[C@@H](O)[C@@H](C)[C@H](OC(C)=O)[C@@H]1C | inactive | inactive | inactive | inactive | inactive | inactive | inactive | inactive | inactive | inactive | inactive | inactive | inactive | inactive | inactive | inactive | inactive |  |  | 
3 | CC1=C(/C=C/C(C)=C/C=C/C(C)=C/C(=O)Nc2ccc(O)cc2)C(C)(C)CCC1 | 29.8 µM (active) | inactive | 29.8 µM (active) and 62.7 µM (active) | 23.7 µM (active) and 28 µM (active) | inactive | inactive | inactive | inactive | inactive | inactive | inactive | inactive | inactive | inactive | inactive | inactive | inactive | 3.35 µM (active) and 2.8 µM (active) |  | 
4 | C=CC(=C)CCC=C(C)C | inactive | inactive | inactive | inactive | inactive | inactive | inactive | inactive | inactive | inactive | inactive | inactive | inactive | inactive | inactive | inactive | inactive |  | inactive | 
5 | C(=C/c1ccccc1)/c1ccccc1 | inactive | inactive | inactive | inactive | inactive | inactive | inactive | inactive | inactive | inactive | inactive | inactive | inactive | inactive | inactive | inactive | inactive |  |  | 
6 | CCOC(=O)N1CCC(=C2c3ccc(Cl)cc3CCc3cccnc32)CC1 | 23.7 µM (active) and 61.1 µM (active) | inactive | 68.6 µM (active) | 43.3 µM (active) | 27.3 µM (active) | inactive | inactive | inactive | inactive | inactive | inactive | inactive | inactive | inactive | inactive | inactive | inactive | 29.8 µM (active) and 54.5 µM (active) |  | inactive
7 | O=C1OC(OC(=O)c2cccnc2Nc2cccc(C(F)(F)F)c2)c2ccccc21 (stereo not drawn) | inactive | inactive | inactive | inactive | inactive | inactive | inactive | inactive | inactive | inactive | inactive | inactive |  | inactive | inactive | inactive | inactive | 24.8 µM (active) | inactive | inactive
8 | CC(COC(=O)c1ccccc1)OC(=O)c1ccccc1 (stereo not drawn) | inactive | inactive | inactive | inactive | inactive | inactive | inactive | inactive | inactive | inactive | inactive | inactive | inactive | inactive | inactive | inactive | inactive |  |  | 
9 | CCC(=O)OCCc1ccccc1 | inactive | inactive | inactive | inactive | inactive | inactive | inactive | inactive | inactive | inactive | inactive | inactive | inactive | inactive | inactive | inactive | inactive | inactive | inactive | inactive
10 | Oc1c(Br)cc(Br)c2cccnc12 | 5.96 µM (active) | inactive | 6.68 µM (active) | inactive | inactive | inactive | inactive |  | inactive | inactive | inactive | inactive | inactive | inactive | inactive | inactive | inactive |  |  | 
11 | Cc1c(C(=O)O)cccc1[N+](=O)[O-] | inactive | inactive | inactive | inactive | inactive | inactive | inactive | inactive | inactive | inactive | inactive | inactive | inactive | inactive | inactive | inactive | inactive | inactive |  | inactive
12 | CC(C)=C1CC[C@@H](C)CC1=O | inactive | inactive | inactive | inactive | inactive | inactive | inactive | inactive | inactive | inactive | inactive | inactive | inactive | inactive | inactive | inactive | inactive | inactive |  | 
13 | [O]=[Zr] | inactive | inactive | inactive | inactive | inactive | inactive | inactive | inactive | inactive | inactive | inactive | inactive | inactive | inactive | inactive | inactive | inactive | inactive |  | 
